Source: PubChem BioAssay (several laboratories)
A selection: hits, their analogues and other compounds. The true share with any hit is near 3%.
ROMK mod = ROMK potassium channel modulators, primary screen, cell-based, thallium flux, MLSMR library; ATP-sensitive inward rectifier potassium channel 1 (Homo sapiens), P48048; Tet-inducible ROMK, thallium flux fluorescence; actives lie on both sides; B-score at 10 µM; hit rate 2% among 130,000; AID 1918, 2009;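 active means signal ratio slope over the read window, or its plate-corrected B-score, at least 3 SD from the plate mean, either direction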;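 further: B-score of the F/F0 ratio slope over 7 to 12 s after thallium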
Target sequence (P48048 whole entry, looked up): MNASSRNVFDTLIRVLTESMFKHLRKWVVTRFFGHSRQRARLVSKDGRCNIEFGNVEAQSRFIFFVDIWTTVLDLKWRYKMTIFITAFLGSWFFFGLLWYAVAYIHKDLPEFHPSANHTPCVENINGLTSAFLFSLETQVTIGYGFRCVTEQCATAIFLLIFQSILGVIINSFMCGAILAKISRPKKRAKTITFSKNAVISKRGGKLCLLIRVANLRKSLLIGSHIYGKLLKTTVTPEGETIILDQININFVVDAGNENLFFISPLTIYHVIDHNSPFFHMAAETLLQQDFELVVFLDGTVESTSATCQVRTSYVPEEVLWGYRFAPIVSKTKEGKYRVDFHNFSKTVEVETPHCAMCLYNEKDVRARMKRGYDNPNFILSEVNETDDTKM
Measles CPE = compounds protecting cells from measles virus cytopathic effect, primary screen, measles RdRp inhibitor project, single point, MLSMR library, absorbance. Measles virus-infected cells, CPE protection. protection (pct of control), % at 4 µM. hit rate 1.5% among 140,000. AID 841, 2007; in the data active means protection mostly above about 24%, no sharp cut-off; inactive means mostly below about 26%
INS promoter inh = inhibitors of insulin promoter-driven GFP, primary screen, imaging, TRM-6 cells (human fetal islet line), eGFP reporter, cell count; reporter expression induced with tamoxifen; inhibition, % at 2 µM; hit rate 0.9% among 130,000; AID 1273, 2008;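 active means inhibition above the mean plus 3 SD, with well images judged a real hit on visual review, cut at about 60% in these data, passing the limit was not always enough; inconclusive means inhibition over the cutoff but images rejected on review; inactive means inhibition not above the cutoff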
SDO1 yeast rescue = growth rescue of sdo1-depleted yeast, primary screen, S. cerevisiae, bone marrow failure model; S. cerevisiae sdo1-depleted JHY4D growth rescue, OD600 30 h; active compounds read high; pdr5 snq2 efflux-pump mutant strain; z-score at 10 µM; hit rate 0.21% among 140,000;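 active means z-score above 3 at both the 24 hr and the 30 hr optical density reads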
ROMK retest = ROMK channel modulator hit retest, confirmation, cell-based, thallium flux, duplicate, resupplied hits. shares compounds with ROMK mod. fluorescence ratio; active compounds read low. normalized thallium flux (F/F0 slope) at 10 µM. hit rate 54% among 3,000. AID 1917, 2009;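 active means Flux at 10 µM at least 3 SD below or above vehicle control mean in one or both replicates; inconclusive means no clear call, values can overlap the other calls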
Each line names hits and unclear results; the compound was inactive in the other large screens (follow-up assays come after a bar, where shown).

Cc1cc(NC(=O)c2cc([N+](=O)[O-])cc([N+](=O)[O-])c2)n(-c2ccccc2)n1	none (no result: ROMK mod, INS promoter inh)
CC(C)OCCCNC(=O)c1ccc(NS(C)(=O)=O)cc1	none (no result: ROMK mod) | ROMK retest inactive
O=C(NCCO)C1CCN(S(=O)(=O)c2ccc(F)cc2)CC1	ROMK mod -6.89 | ROMK retest inactive
CCOc1ccc(CNCCNC(=O)c2nonc2N)cc1	none (no result: Measles CPE, SDO1 yeast rescue)
O=C(NC1CCCCC1)C(c1ccc2ncccc2c1)N(Cc1ccc(F)cc1)C(=O)c1cccs1 (configuration not stated)	none (no result: ROMK mod)
CCOc1c(Cl)cc(C(=O)Nc2ccccc2C(=O)O)cc1Cl	ROMK mod -3.62 | ROMK retest 0.0544
Oc1c(Br)cc(Cl)cc1C=Nc1ccccc1Br	ROMK mod 3.5 | ROMK retest inconclusive
CCN(CC)CCNC(=O)c1[nH]c2ccc(OCc3ccccc3)cc2c1C	ROMK mod -5 (no result: Measles CPE, SDO1 yeast rescue) | ROMK retest 0.063
N#CC(Cc1ccc(OC(F)F)cc1)c1nc2ccccc2[nH]1 (configuration not stated)	none (no result: ROMK mod)
CC1CC(N(C(=O)C2CC2)c2ccccc2)c2ccccc2N1C(=O)C1CC1 (configuration not stated)	ROMK mod -3.43 | ROMK retest 0.0584
O=c1[nH]nc(SCc2nnc(-c3cccc(Cl)c3)o2)n1C1CCCCC1	none (no result: Measles CPE, INS promoter inh, SDO1 yeast rescue)
c1ccc(CCNc2ncnc3ccccc23)cc1	ROMK mod -3.71 (no result: Measles CPE, INS promoter inh, SDO1 yeast rescue) | ROMK retest inactive
O=C(Cc1n[nH]c(=O)c2ccccc12)OCC(=O)c1ccc2c(c1)OCCO2	ROMK mod 3.6 (no result: INS promoter inh) | ROMK retest inactive
CCC(=O)NC1OC(CO)C(O)C(O)C1O (configuration not stated)	ROMK mod -2.37 (no result: Measles CPE, INS promoter inh, SDO1 yeast rescue) | ROMK retest inactive
O=C(O)c1cccc(Nc2cc(Cl)c3nonc3c2[N+](=O)[O-])c1	none (no result: Measles CPE, INS promoter inh, SDO1 yeast rescue)
Cc1ccc(S(=O)(=O)N2CCCCC2)cc1NC(=O)COC(=O)c1c(F)cccc1F	none (no result: Measles CPE, INS promoter inh, SDO1 yeast rescue)
N#CC1(c2ccc(NC(=O)c3ccccc3)cc2)CCCC1	ROMK mod 2.3 (no result: INS promoter inh) | ROMK retest inactive
Cc1ccc(-n2cc(CN3CCC(CO)(Cc4ccccc4)CC3)cn2)cc1	ROMK mod -5.17 (no result: Measles CPE, INS promoter inh, SDO1 yeast rescue) | ROMK retest 0.0591
Cn1c(CNS(=O)(=O)c2ccc(Cl)cc2)n[nH]c1=S	none (no result: ROMK mod)
COc1ccc(S(=O)(=O)N2CCC(C(=O)Nc3c(F)cccc3F)CC2)cc1	none (no result: ROMK mod, INS promoter inh) | ROMK retest inactive
COc1ccccc1CN=Cc1[nH]c2ccc(Br)c(Cl)c2c1O	ROMK mod -3.59 (no result: INS promoter inh) | ROMK retest 0.0443
CCn1c(=O)cc(SCC(=O)NCc2ccco2)c2ccccc21	ROMK mod 3.52 (no result: INS promoter inh) | ROMK retest inactive
N#C/C(=C\c1cccc([N+](=O)[O-])c1)C(=O)NCc1cccnc1	none (no result: ROMK mod) | ROMK retest 0.0223
CC1=C(C(=O)N2CCOCC2)C(c2ccccc2F)C2=C(CC(C)(C)CC2=O)N1 (configuration not stated)	none (no result: INS promoter inh)
Cc1nnc(SCC(=O)N2CCN(C(=O)c3ccco3)CC2)n1-c1ccccc1	none (no result: Measles CPE, INS promoter inh, SDO1 yeast rescue)
O=c1c2cc(Cl)ccc2nc(-c2ccc(Cl)c(Cl)c2)n1O	none (no result: ROMK mod, Measles CPE, INS promoter inh, SDO1 yeast rescue) | ROMK retest 0.182
CCC1CCCCN1CCCNC(=O)c1ccc(N2CCOCC2)c(NS(=O)(=O)c2ccc(OC)cc2)c1 (configuration not stated)	none (no result: Measles CPE, SDO1 yeast rescue)
COc1ccc(C=O)cc1Cn1ccnc1C	ROMK mod -7.22 (no result: Measles CPE, INS promoter inh, SDO1 yeast rescue) | ROMK retest inactive
CCC1CCCCN1C(=S)Nc1ccc(OC(F)F)cc1 (configuration not stated)	none (no result: ROMK mod, Measles CPE)
COC(=O)C1C(c2ccccc2)C(C(=O)O)C1c1ccccc1 (configuration not stated)	none (no result: Measles CPE, SDO1 yeast rescue) | ROMK retest inactive
COc1ccc(NC(=O)c2cc3cccc(OC)c3oc2=Nc2ccc(C(=O)O)cc2)cc1OC	ROMK mod -4.4 (no result: Measles CPE, INS promoter inh, SDO1 yeast rescue) | ROMK retest 0.054
COc1ccc(CSc2nc(C)cc(C)c2S(C)(=O)=O)cc1	none (no result: Measles CPE, SDO1 yeast rescue)
Cc1ccc(S(=O)(=O)N2CCOCC2)cc1NC(=O)COc1ncnc2ccccc12	none (no result: ROMK mod)
CCN1CCN(C(=O)NC2CC(=O)N(c3ccc(OC)cc3)C2)CC1 (configuration not stated)	none (no result: Measles CPE, SDO1 yeast rescue)
COc1ccc(C=O)cc1COc1c(F)c(F)cc(F)c1F	ROMK mod 3.92 | ROMK retest inactive
CCOC(=O)c1c(NC(=O)CC2SC(N)=NC2=O)sc2c1CCCC2 (configuration not stated)	none (no result: ROMK mod)
COc1ccc(CN2C(=O)c3cccnc3C2Nc2ccc(C)cc2)cc1 (configuration not stated)	none (no result: ROMK mod)
O=C(Nc1nnc(-c2ccccc2F)s1)C1CCN(S(=O)(=O)c2ccc(Cl)cc2)CC1	none (no result: ROMK mod, INS promoter inh) | ROMK retest inactive
COc1cc(C)ccc1OCCOCCOc1ccc([N+](=O)[O-])cc1	ROMK mod -1.7 | ROMK retest inactive
CCc1nnc(N2C(=N)SCC2=O)s1	none (no result: Measles CPE, INS promoter inh, SDO1 yeast rescue)
